{
  "source": "PubChem BioAssay (NCI)",
  "note": "“And” between values parts separate entries of the source, which are not always exact repeats. Equal entries are not always repeated. This is part of a sample that, as a whole, favours compounds with a hit. Of some 83,000 tested, about 20% had one in any assay.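 Method: cells in 96-well plates; compound added at one concentration; 48 h incubation; percent growth measured; values under 10 scored active.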 The source made the active and inactive calls.",
  "data": [
    {"system": "K-562 leukemia", "assay": "NCI-60 one-dose screen, 48 h (100 = growth as untreated, 0 = no growth, -100 = all killed)", "settings": "10 µM unless noted", "values": [
      {"smiles": "CCOC(=O)C1=C(C)N=C2SC=C(c3ccc(F)cc3)N2[C@H]1c1cn(-c2ccccc2)nc1-c1ccc(Cl)cc1", "growth": "102% (inactive)"},
      {"smiles": "CCN(C(=O)N1CCN(c2cc3c(cc2F)c(=O)c(C(=O)O)cn3C2CC2)CC1)c1nc(-c2ccccc2)cs1", "growth": "13.8% (inactive)"},
      {"smiles": "O=C(/C=C/c1ccc(Cl)s1)c1ccc(Cl)s1", "growth": "95% (inactive) and 92.6% (inactive)"},
      {"smiles": "C=CCOc1ccc(/C=C2\\SC(=S)N(CCc3ccc(O)cc3)C2=O)cc1", "growth": "62.1% (inactive)"},
      {"smiles": "Cc1c(CC(=O)OCCO)cc(-c2ccc(Cl)cc2)n1-c1ccccc1", "growth": "70.5% (inactive)"},
      {"smiles": "CC1(C)C(N)=Nc2cc(OCCCN3Cc4ccc(OCCc5cn(CC(=O)N6CCC(CCN7CCCC7)CC6)nn5)cc4C3)c(OCC3CC3)cc21", "growth": "88% (inactive)"},
      {"smiles": "O=C1OCC2=C1C(c1cccc(C(F)(F)F)c1)c1cc3c(cc1N2CCO)OCCO3", "note": "(stereo not drawn)", "growth": "9.6% (active)"},
      {"smiles": "N#CC1=C(N)Oc2c(sc3c(Br)cccc23)C1c1ccccn1", "note": "(stereo not drawn)", "growth": "15.2% (inactive)"},
      {"smiles": "O=C1c2cccc3cccc(c23)C(=O)N1N1C(=O)c2cccc3c(N4CCNCC4)ccc(c23)C1=O", "growth": "-59.2% (active)"},
      {"smiles": "O=C(Nc1ccc(F)cc1)c1cc2cc(Nc3nc(-c4ccccc4)nc4ccccc34)ccc2oc1=O", "growth": "102% (inactive)"},
      {"smiles": "O=C1c2cc3c(cc2-c2c1c1ccc(Cl)cc1c(=O)n2CCCn1ccnc1)OCO3", "growth": "1.87% (active)"},
      {"smiles": "COc1ccc(C/C(C)=C(/c2ccc(OCCN3CCCC3)cc2)c2ccc(OC(=O)NCc3ccccc3)cc2)cc1", "growth": "1.16% (active)"},
      {"smiles": "CCCO/N=C/c1ccccn1", "growth": "99.5% (inactive) and 103% (inactive)"},
      {"smiles": "COc1ccc(-c2csc(NC(=O)CN3CCN(CCO)CC3)n2)cc1NS(=O)(=O)c1cccc2c(N(C)C)cccc12", "growth": "23.1% (inactive)"},
      {"smiles": "Cc1ccc(-c2nc3nc(-c4ccccc4)nc(N4CCN(S(=O)(=O)c5ccccc5)CC4)c3o2)cc1", "growth": "97.7% (inactive)"},
      {"smiles": "CCOc1nc(-c2ccccc2)cc2c(O)c(C(=O)N/N=C/c3ccc(N(C)C)cc3)[nH]c(=O)c12", "growth": "105% (inactive)"},
      {"smiles": "C/C(=C(\\c1ccc(OCCN2CCOCC2)cc1)c1ccc(OC(=O)C2CCCCC2)cc1)c1ccc(Cl)cc1", "growth": "66.1% (inactive)"},
      {"smiles": "COc1ccc2c(c1)CC[C@@H]1[C@@H]2CC[C@]2(C)C3C(=CCC4C(=O)N(c5ccccc5)C(=O)C43)C[C@@H]12", "note": "(stereo partly drawn)", "growth": "76.9% (inactive)"},
      {"smiles": "CC(=O)c1c(C)nc2ccccc2c1/C=C/c1cccc(C)c1", "growth": "16.1% (inactive)"},
      {"smiles": "CCN(CC)CC#CCOC(=O)[C@]1(C)CCC[C@]2(C)c3ccc(C(C)C)cc3CC[C@@H]12", "growth": "63.4% (inactive)"},
      {"smiles": "O=C1/C(=C/c2ccc(-c3ccccc3C(F)(F)F)o2)SC(=S)N1CCc1ccc(O)cc1", "growth": "17.5% (inactive)"},
      {"smiles": "COc1ccc(-c2[nH]c3ccccc3c2-c2ccc(OC)cc2)cc1", "growth": "3.69% (active)"},
      {"smiles": "O=C(CN1C(=O)S/C(=C\\C(Cl)=C\\c2ccccc2)C1=O)NC1C=CS(=O)(=O)C1", "note": "(stereo not drawn)", "growth": "4.66% (active)"},
      {"smiles": "CCOC(=O)N(O)c1ccc(/C=C/c2ccccc2)cc1", "growth": "39.9% (inactive) and 40.3% (inactive)"},
      {"smiles": "COc1cc(/C=C2/C=C(c3ccc(C(C)(C)C)cc3)N(CCc3ccc(S(N)(=O)=O)cc3)C2=O)cc(OC)c1OC", "growth": "24.5% (inactive)"},
      {"smiles": "O=[N+]([O-])c1cc(C(F)(F)F)ccc1Sc1ccc(C(F)(F)F)cc1[N+](=O)[O-]", "growth": "8.04% (active)"},
      {"smiles": "O=C(N=Nc1c(O)[nH]c2ccccc12)Nc1ccccc1Cl", "growth": "88.1% (inactive)"},
      {"smiles": "Nc1n[nH]c2cccc(C#Cc3cccc(NC(=O)c4ccc(N5CCOCC5)c(C(F)(F)F)c4)c3)c12", "growth": "0.995% (active)"},
      {"smiles": "COc1ccc(Oc2nc(Nc3ccc(N4CCOCC4)cc3)ncc2NC(=O)c2cc(OC)cc(OC)c2)cc1", "growth": "58.3% (inactive)"},
      {"smiles": "COc1cc(F)c(/C=C/c2cc(/C=C/c3cc(OC)c(OC)cc3F)n(-c3cc(F)cc(F)c3)n2)cc1OC", "growth": "20.3% (inactive)"},
      {"smiles": "[Cu+].[NH-][C@H]1C[N-]C(=O)[C@H]([C@H]2CCN=C(N)N2)[N-]C(=O)/C(=C\\NC(N)=O)[N-]C(=O)[C@H](CNC(=O)C[C@@H](N)CCCN)[N-]C(=O)[C@H](CO)[N-]C1=O", "growth": "101% (inactive)"},
      {"smiles": "COc1cc(N=Nc2ccc(O)c3ncccc23)c2ncccc2c1", "growth": "10.9% (inactive)"},
      {"smiles": "O=S(=O)(O)c1ccc(N=Nc2ccc(N=Nc3cccc4ccccc34)c(S(=O)(=O)O)c2)cc1", "growth": "104% (inactive)"}
    ]}
  ]
}
